Data taken from PubChem BioAssay AID1851 (National Center for Advancing Translational Sciences (NCATS), 2009).
“And” between values parts separate entries of the source, which are not always exact repeats. Equal entries are not always repeated. Hit rate of the full screen: of about 16,000 compounds, about 4,000 (25%) were called active. Inconclusive results (about 26%) are left out. The call rests on the fitted dose curve; in most records, active means well fitted curve in the direction sought with a large enough effect; inconclusive means small, poorly fitted or top-dose-only effect, or effect the other way; inactive means no such curve, though single readings can be large or run the other way. Not all results are given here.

Biological target: Cytochrome P450 2C9 (Homo sapiens) (UniProt P11712)
Assay: Cytochrome panel assay with activity outcomes
Conditions: recombinant CYP, pro-luciferin dealkylation, luminescence, p450-cyp2c9; series mostly up to 57.1 µM; activity, negative = inhibition: at the top concentration
On the % scale 0 is the no-effect control and ±100 the full control effect.

Chain of Cytochrome P450 2C9 (Homo sapiens) (P11712 whole entry, looked up): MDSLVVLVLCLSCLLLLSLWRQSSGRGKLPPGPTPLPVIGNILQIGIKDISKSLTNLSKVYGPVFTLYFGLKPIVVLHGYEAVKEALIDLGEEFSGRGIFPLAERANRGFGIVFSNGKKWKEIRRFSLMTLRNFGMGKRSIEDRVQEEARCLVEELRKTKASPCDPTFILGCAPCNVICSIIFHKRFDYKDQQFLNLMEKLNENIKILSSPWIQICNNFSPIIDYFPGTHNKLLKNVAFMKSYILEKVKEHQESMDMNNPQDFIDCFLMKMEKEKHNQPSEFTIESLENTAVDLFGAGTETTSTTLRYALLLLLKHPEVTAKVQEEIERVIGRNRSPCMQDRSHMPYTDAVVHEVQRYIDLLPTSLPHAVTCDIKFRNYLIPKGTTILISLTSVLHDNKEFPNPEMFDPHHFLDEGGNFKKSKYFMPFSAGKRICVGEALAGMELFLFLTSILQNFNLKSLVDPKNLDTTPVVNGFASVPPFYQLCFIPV

activity, negative = inhibition, inactive:
COc1ccccc1-c1nc(NCCNC(C)=O)c2ccccc2n1 3.78% [at 2.29 µM], N#CCSc1ncnc2c1cnn2CCO -20.7%, CC(C)[C@@H](OCc1ccccc1)[C@H](C)/C=N\OC[C@@H](O)[C@@H]1O[C@@H]2OC(C)(C)O[C@@H]2[C@H]1O -22.1% [at 11.4 µM], NC(=NCCC[C@H](N)C(=O)O)NO 14.3%, CCOC(=O)CCN1C(=O)[C@H]2[C@@H]3[C@H](O)[C@H](O)CC(=O)[C@H]3CC[C@H]2C1=O 14.8% [at 11.4 µM] and 4.05% [at 11.4 µM], COc1ccc(C)cc1NC(=O)CSc1nnc(-c2ccc(OC)c(OC)c2)n1N -24.7%, O=S(=O)(O)CCCc1cccc2ccccc12 -3.26% [at 11.4 µM], COc1cccc(-c2ccc3ncnc(N4CCOCC4)c3c2)c1 -6.77% [at 2.29 µM], Cc1ccc(NC(=S)Nc2ccc(Br)cc2)cc1 -21.4%, O=S(=O)(c1cccc2cnccc12)N1CCNCC1 -17.9%, CN1CCN(c2ncc3nc(-c4cn(C)c5ccccc45)c(=O)n(CCc4ccccc4)c3n2)CC1 25.4%, O=S(=O)(c1cccc(C(F)(F)F)c1)N1CCC(c2cc(-c3cccc4ccccc34)n[nH]2)CC1 -13.6%, O=[N+]([O-])c1cc(/C=N/O)ccc1SCc1ccccc1 19.7%, O=C(C(Cc1ccccc1)N1C(=O)C2C3CCC(C3)C2C1=O)N1CCCCC1 (stereo unspecified) -7.9%, COc1ccc(NC(=O)N2CCCC3(CCN(C(=O)c4c(C)noc4C)CC3)C2)cc1 16.1%, COCCNc1ncnc2ccc(-c3ccccc3OC)cc12 16.9% [at 2.29 µM], C[N+]1(C)C[C@@H](O)C[C@@H]1C(=O)[O-] 15.9% [at 25.6 µM], N=C(N)[C@H](N=Nc1ccccc1)C(N)=O -7.82% [at 11.4 µM], C[N+](C)(C)CCCSc1nc2ccccc2[nH]1 3.61% [at 11.4 µM], C[C@@H](CCC(=O)O)C(=O)O 3.2% [at 11.4 µM], CN(C)C(=O)c1ccc(-c2nc(N(C)Cc3ccco3)c3ccccc3n2)cc1 5.2% [at 2.29 µM], COc1cccc(-c2cc(NCc3ccc(OC)cc3OC)ncn2)c1 -18.3% [at 2.29 µM], Cc1ccc(C2C(C(=O)c3sc(C)nc3C)=C(O)C(=O)N2CCN2CCOCC2)o1 (stereo unspecified) 12.4%, Cc1ccc(CONC(=O)/N=C/N(C)C)cc1 -7.04%, Cc1noc(C)c1C(=O)N1CCC2(CCN(C(=O)Nc3ccccc3)CC2)CC1 8.06%, COC(=O)CNC(=O)/C=C/c1ccc(OC)cc1 -10.7%, N#CCCn1c(=O)c(-c2ccc(F)cc2)nc2cnc(Oc3cccc(Cl)c3)nc21 26.5%, CCNc1ncc2nc(-c3ccccc3)c(=O)n(Cc3cccs3)c2n1 -29.9%, CN1CCN(c2ncnc3ccc(-c4ccccc4Cl)cc23)CC1 -20.9% [at 2.29 µM], O=C(NCc1ccco1)c1ccc2c(=O)n(-c3ccccc3)c(=S)[nH]c2c1 9.67%, O=C(c1ccncc1)N1CCC[C@@]2(CCN(Cc3ccccc3)C2)C1 -19%, COc1ccc(CCNC(=O)Cn2cnc3c2c(=O)n(C)c(=O)n3C)cc1OC -21%, COc1cccc(-c2cc(NCc3cccnc3)ncn2)c1 -28.7% [at 2.29 µM], CC(C)c1ccc(/C=C2\C=C(c3ccc4ccccc4c3)OC2=O)cc1 -10% [at 11.4 µM], NS(=O)(=O)c1cc2c(cc1Cl)=NC(CCC(=O)O)=NS=2(=O)O 3.24% [at 11.4 µM], N=C(N)c1ccc(N=Nc2c(O)ccc3c2[nH]c2ccccc23)cc1 -5.45% [at 11.4 µM], COc1ccccc1CNc1ccnc(-c2ccc3c(c2)OCO3)n1 -27.5% [at 2.29 µM], CN1CCN(c2ccncc2S(=O)(=O)N2CCN(C)CC2)CC1 14.6% [at 11.4 µM], Nc1nc(=O)c2[nH]cnc2n1O -5.05% [at 11.4 µM], N#Cc1cccc(NC(=O)N2CCCC3(CCN(C(=O)c4csnn4)CC3)C2)c1 0.0244%, CCCS(=O)(=O)N1CCCC(C(=O)NCCN(C)Cc2ccccc2)C1 (stereo unspecified) -6.79%, CCOc1ccc(C(=O)CCC(=O)O)cc1 13.4%, Oc1cc(O)c2c(c1)O[C@H](c1ccc(O)c(O)c1)[C@@H](O)[C@@H]2c1c(O)cc(O)c2c1O[C@@H](c1ccc(O)c(O)c1)[C@H](O)C2 -22.1% [at 11.4 µM], CN(C(=O)CN(CCO)CC(=O)N(C)C(C)(C)Cc1ccccc1)C(C)(C)Cc1ccccc1 -21.7% [at 25.6 µM], N#Cc1ccc(C(c2nnnn2Cc2ccccc2)N2CCCC2)cc1 (stereo unspecified) -67%, COc1cccc(OC)c1OCCCN1CCOCC1 10.6%, Cc1c(CCO)c(=O)n(C)n1C(=O)c1ccc(F)cc1 55%, Cc1ccc(Cl)cc1-n1c(=O)cc(N2CC(C)OC(C)C2)[nH]c1=O (stereo unspecified) 35.2%, CCOc1ccc(C(F)(F)F)cc1NC(=O)c1ccc(OC)c([N+](=O)[O-])c1 -25.1%, O=C(Oc1ccccc1)N1CCC2(CC1)CN(c1ccccc1)C2 -19%, OC(COc1ccc(OCC(O)CN2CCCCCC2)cc1)CN1CCCCCC1 (stereo unspecified) -0.623%, COC(=O)[C@](C)(N)Cc1ccc(O)cc1 20%, COc1cccc(Nc2ncc3nc(C)c(=O)n(CCC#N)c3n2)c1 -1.51%, CN(C)c1ncc2ncc(=O)n(C)c2n1 -11.8%, CCC(=O)N[C@@H]1Cc2ccccc2[C@@H](c2ccccc2)C1 -3.11%

AC50, inactive:
N#CC(C#N)=C(N)/C(C#N)=C/c1ccc(O)cc1, C[C@@](N)(C(=O)O)c1ccc(S(=O)(=O)O)cc1

AC50, active:
CSc1nnc(-c2sccc2OCc2ccccc2)n1C 17.8 µM, Clc1ccc(C(c2nnnn2C2CCCC2)N2CCN(Cc3ccncc3)CC2)cc1 (stereo unspecified) 1.12 µM, Cc1sc(NC(=O)c2ccc(OCC(C)C)cc2)c(C(N)=O)c1-c1ccc(Cl)cc1Cl 0.562 µM, O=C(c1nn(Cc2ccccc2)c(=O)c2ccccc12)N1CCN(C/C=C/c2ccccc2)CC1 3.98 µM, Cc1c(Cl)cccc1NC(=O)c1ccc(-n2ccnc2)nc1 0.0794 µM, Cc1ccccc1S(=O)(=O)c1c(C)cc(-c2ccccc2)[nH]c1=O 22.4 µM, Cc1cc(/C=N\NC(=O)c2cccs2)c(C)n1-c1ccc2ncccc2c1 3.16 µM, CCc1cc2c(=O)n(-c3ccccc3)c(=S)[nH]c2s1 14.1 µM, OCCN(Cc1ccccc1)Cc1cccc(Cl)c1Cl 3.98 µM, COC(=O)c1cc(Br)c(=O)n(CCc2ccc(O)cc2)c1 12.6 µM, Cc1ccc(NC(=O)Nc2nc(-c3ccc(C)s3)cs2)cc1 3.55 µM, O=C(c1ccccc1)c1nc2ccccc2n(CCCn2c(=O)c(C(=O)c3ccccc3)nc3ccccc32)c1=O 0.2 µM, CC(=O)c1cccc(NC(=O)/C(=C\c2ccco2)NC(=O)c2cccs2)c1 8.91 µM, N#Cc1c(-c2ccc(Cl)cc2)nc2n(c1=O)CCCS2 12.6 µM, Cn1c(C(=O)Nc2ccccc2)cc2sccc21 20 µM, COc1ccc([C@@H](Nc2ncccn2)c2cc3c(cc2O)OCO3)cc1 3.16 µM, Cc1ccc(NC(=O)N(Cc2ccco2)C(C)c2ccco2)cc1C (stereo unspecified) 12.6 µM, COc1ccc(C2CC(=O)c3cnc(Nc4cc(C)cc(C)c4)nc3C2)cc1 (stereo unspecified) 10 µM, COCCN(C(=O)c1ccco1)c1nnc(-c2ccc(OC)cc2)s1 28.2 µM, COc1ccc(-c2csc(NC(=O)CCn3cnc4ccccc4c3=O)n2)cc1OC 1 µM, C#CCSc1nc(Cc2ccc(Cl)cc2)nc2ccccc12 2.82 µM, O=C(CSCC(=O)OCn1nnc2ccccc2c1=O)Nc1ccc(Cl)cc1 12.6 µM, COc1ccc(OC)c(C2C(C(=O)Nc3nc4ccccc4s3)=C(C)NC3=C2C(=O)CCC3)c1 (stereo unspecified) 0.631 µM, N#Cc1nc(COc2ccccc2Cl)oc1NCc1ccco1 1.78 µM, C/C(=C\C(=O)c1ccc(Br)cc1)NCc1ccc2c(c1)OCO2 11.2 µM, O=C(CCc1nc(-c2ccccc2)c(-c2ccccc2)o1)OCc1ccc(Cl)cc1 22.4 µM, CC1=C(C(=O)OCc2ccccc2)C(c2cccnc2)c2c(n(C)c(=O)n(C)c2=O)N1 (stereo unspecified) 4.47 µM, N#Cc1sc2nc(-c3cccs3)cc(-c3ccc(Cl)cc3)c2c1N 4.47 µM, CCOC(=O)c1cnn(-c2nc(-c3cccc(F)c3)cs2)c1C(F)(F)F 2.24 µM
